Test results as given in PubChem BioAssay.

system: XIP peptide (Xip251-270); test: compounds binding XIP fragment 251-270 – biochemical, small-molecule microarray, fluorescence 635/667 nm, 0.5 µg/mL protein, primary screen (AID 1183); settings: fluorescence 635 nm, higher = more signal

For `Cc1ccc(S[C@]2(C(=O)O)CC(=O)N(Cc3ccccc3)[C@@H]2c2ccc(CO)cc2)cc1`, which composite z-score is on record?
The composite z-score was -0.655.

Which composite z-score does the source give for `Cc1ccc(S[C@]2(C(=O)NC(C)C)CC(=O)N(Cc3cc(C(F)(F)F)cc(C(F)(F)F)c3)[C@@H]2c2ccc(CO)cc2I)cc1` here?
The composite z-score was 0.667.

For `COC(=O)C1=C(C)N(Cc2ccccc2)c2c(C(=O)OC)c(C(=O)OC)c(C(=O)OC)c(=O)n2[C@@H]1c1ccccc1`, which composite z-score is on record?
Its composite z-score is -0.0775.

Which composite z-score does the source give for `C=C(CCCC)/C(=C/C[C@@H](OC(=O)c1ccncc1)c1ccc(CO)o1)c1cnc2ccccc2c1` here?
Its composite z-score is 0.776.

Which composite z-score does the source give for `CN(C)c1ccc(C(O)C2C=CC3C(=O)NC(=O)C3N2Nc2ccc(Cl)cc2Cl)cc1` (configuration not stated) here?
Its composite z-score is 0.16.

For `CC(C)(C)OC(=O)CC[C@]1(C(=O)NCCN2CCOCC2)N=C(c2ccc(OCCCO)cc2)O[C@H]1c1ccccc1CN=[N+]=[N-]`, which composite z-score is on record?
The composite z-score was 0.58.

With `COc1cc2c(cc1OC)CN(C(=O)[C@H]1[C@@H]3C(=O)O[C@@H](c4ccccc4)[C@@H](c4ccccc4)N3[C@@H](c3ccc(O)cc3)[C@]13C(=O)Nc1ccc(C#CC4(O)CCCCCC4)cc13)CC2` as the compound, how does the composite z-score read?
The composite z-score was 0.838.

Which composite z-score does the source give for `Cc1ccc(N2C(=O)c3ccccc3[C@](C)(C(=O)NCC(C)C)[C@@H]2c2ccc(CO)cc2)nc1` here?
The composite z-score was -0.662.

For `CCOC(=O)C[C@H]1[C@H](OC(=O)c2ccccc2-c2ccccc2)[C@@H](NC(=O)c2ccc(-c3ccccc3)cc2)c2cc(OCCCO)ccc2N1C(=O)Cc1ccc(OC)cc1`, which composite z-score is on record?
Its composite z-score is 0.222.

With `COc1cccc([C@@H]2[C@@H](C)CC[C@H]3C(=O)N(C)[C@@H](C(C)C)C(=O)N23)c1` as the compound, how does the composite z-score read?
The composite z-score was 0.247.

With `CO[C@@H]1COC(=O)CC=C[C@H](C)COC(=O)[C@H](Cc2ccccc2)NC(=O)CC=C[C@H]1C` as the compound, how does the composite z-score read?
The composite z-score was 0.18.

For `C=CCN1C(=O)[C@@]2(O[C@@H](CCn3cc([C@H](O)c4ccccc4)nn3)[C@H]([Si](C)(C)c3ccc(OC)cc3)[C@H]2C)c2cc(N3CCOC3=O)ccc21`, which composite z-score is on record?
Its composite z-score is -0.52.

For `O=C(O)[C@@H]1Cc2c([nH]c3ccccc23)[C@@H](c2ccccc2)N1`, which composite z-score is on record?
Its composite z-score is 0.0822.

Which composite z-score does the source give for `CC(=O)Nc1ccc([C@H]2[C@H](C)CC[C@H]3C(=O)N4[C@@H](CC[C@@H](C)[C@@H]4c4ccc(NC(C)=O)cc4)C(=O)N32)cc1` here?
Its composite z-score is 0.757.

Which composite z-score does the source give for `C=CCOC(=O)[C@@H]1[C@H]2C(=O)O[C@H](c3ccccc3)[C@H](c3ccccc3)N2[C@H](c2ccc(OCCOC(=O)[C@H]3C[C@H]4C(=O)N5CCC[C@H]5C(=O)N4[C@H]3c3ccc(O)cc3)cc2)[C@@]12C(=O)Nc1ccccc12` here?
Its composite z-score is 0.804.

For `O=C1NC(=O)C2C1C=CC(C(O)C=Cc1ccc([N+](=O)[O-])cc1)N2Nc1ccccn1` (configuration not stated), which composite z-score is on record?
The composite z-score was 0.792.

For `COc1cc(Cc2cc3c(c(CCc4ccccc4)n2)[Si](C(C)C)(C(C)C)OC3)cc(OC)c1OC`, which composite z-score is on record?
Its composite z-score is -0.122.

Which composite z-score does the source give for `CCCCCCc1nc(-c2cc(C)c(OC)c(C)c2)cc2c1[Si](C(C)C)(C(C)C)O[C@H]2c1ccccc1` here?
Its composite z-score is -0.461.

For `CO[C@H]1COC(=O)[C@H](C)COC(=O)[C@H](Cc2ccccc2)NC(=O)CC=C[C@H]1C`, which composite z-score is on record?
The composite z-score was 0.613.

Which composite z-score does the source give for `CO[C@H]1COC(=O)CC=C[C@@H](C)COC(=O)[C@@H](C)NC(=O)CC=C[C@@H]1C` here?
Its composite z-score is 0.405.

With `COC(=O)[C@@]1(Cc2ccccc2CN=[N+]=[N-])N=C(c2ccc(OCCCO)cc2)O[C@H]1c1ccccc1N=[N+]=[N-]` as the compound, how does the composite z-score read?
Its composite z-score is 0.653.

With `C#CCNC(/C=C/c1ccccc1)CO` (configuration not stated) as the compound, how does the composite z-score read?
Its composite z-score is 0.0391.

Which composite z-score does the source give for `CO[C@H]1COC(=O)CC=C[C@H](C)COC(=O)[C@@H](OCc2ccccc2)C=C[C@@H]1C` here?
The composite z-score was 0.547.

With `C[N+](C)(C)CCCCNC(=O)[C@H]1C[C@H]2C(=O)NCC(=O)N2[C@H]1c1cccc(OCCO)c1` as the compound, how does the composite z-score read?
The composite z-score was 0.839.

For `O=C1O[C@@H](c2ccccc2)[C@@H](c2ccccc2)N2[C@@H](c3ccc(OCCO)cc3)[C@]3(C(=O)Nc4ccc(C#CCCO)cc43)[C@@H](C(=O)N3CCN(c4ncccn4)CC3)[C@H]12`, which composite z-score is on record?
Its composite z-score is 0.721.

With `C=C(C)[C@@H]1CC=C(C(O)C2C=CC3C(=O)NC(=O)C3N2Nc2ccccn2)CC1` (some centres not stated) as the compound, how does the composite z-score read?
The composite z-score was 0.718.

system: not listed separately; test: blood-stage malaria parasite viability loss – strain 3D7, DAPI fluorescence, 100 nL, primary screen (AID 1184);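 further: parasites grown inside human red blood cells in medium with human serum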; settings: P. falciparum 3D7 growth, 3 d, higher = more signal

Which z-score does the source give for `CC(C)N1CC=CC23O[C@@H]4/C=C\CCCOC(=O)C4[C@H]2C(=O)N(CCCCCO)[C@@H]3C1=O` (some centres not stated) here?
The z-score was -0.426.

For `[N-]=[N+]=NCc1ccccc1C[C@@]1(C(=O)O)N=C(c2ccc(OCCCO)cc2)O[C@@H]1c1ccccc1N=[N+]=[N-]`, which z-score is on record?
Its z-score is -2.15.

Which z-score does the source give for `CO[C@H]1COC(=O)[C@H](C)NC(=O)CC=C[C@@H](C)[C@H](NS(=O)(=O)c2ccc(C)cc2)COC(=O)CC=C[C@@H]1C` here?
The z-score was -0.266.

With `CC(c1ccccc1)C(O)C1C=CC2C(=O)N(C)C(=O)C2N1N(c1ccccc1)c1ccccc1` (configuration not stated) as the compound, how does the z-score read?
The z-score was -0.141.

Which z-score does the source give for `CO[C@H]1COC(=O)[C@@H](C)NC(=O)CC=C[C@@H](C)[C@H](OC)COC(=O)CC=C[C@@H]1C` here?
Its z-score is -0.243.

With `COc1ccc(CCN2C(=O)[C@@]3(c4ccc([N+](=O)[O-])cc4)CC(=O)N(CC45CC6CC(CC(C6)C4)C5)[C@@H]3c3ccc(CO)cc32)cc1` as the compound, how does the z-score read?
Its z-score is -1.07.

For `O=C1C[C@@](C(=O)NCCN2CCOCC2)(c2ccc([N+](=O)[O-])cc2)[C@@H](c2ccc(CO)cc2)N1C1CCCCC1`, which z-score is on record?
Its z-score is -1.6.

With `C[C@@H]1CC[C@H]2C(=O)N3[C@@H](CC[C@@H](C)[C@@H]3c3cccc(N4CCOCC4)c3)C(=O)N2[C@H]1c1cccc(N2CCOCC2)c1` as the compound, how does the z-score read?
The z-score was -0.529.

With `C#CCCCON=C1C[C@@H](O)[C@@H](O)[C@@H]2[C@@H]3C(=O)N(Cc4ccc5c(c4)OCO5)C(=O)[C@@H]3CC[C@H]12` as the compound, how does the z-score read?
The z-score was 0.594.

With `CCOC(=O)C[C@H]1[C@H](OC(=O)Cc2ccc3c(c2)OCO3)[C@@H](NC(=O)CC(C)C)c2cc(OCCCO)ccc2N1C(=O)c1ccccc1` as the compound, how does the z-score read?
The z-score was -0.584.

With `Cc1ccc(S[C@]2(C(=O)O)CC(=O)N(Cc3ccccc3)[C@@H]2c2ccc(CO)cc2)cc1` as the compound, how does the z-score read?
The z-score was -0.254.

Which z-score does the source give for `Cc1ccc(S[C@]2(C(=O)NC(C)C)CC(=O)N(Cc3cc(C(F)(F)F)cc(C(F)(F)F)c3)[C@@H]2c2ccc(CO)cc2I)cc1` here?
Its z-score is 0.201.

With `COC(=O)C1=C(C)N(Cc2ccccc2)c2c(C(=O)OC)c(C(=O)OC)c(C(=O)OC)c(=O)n2[C@@H]1c1ccccc1` as the compound, how does the z-score read?
The z-score was 0.149.

With `C=C(CCCC)/C(=C/C[C@@H](OC(=O)c1ccncc1)c1ccc(CO)o1)c1cnc2ccccc2c1` as the compound, how does the z-score read?
Its z-score is -0.573.

Which z-score does the source give for `CN(C)c1ccc(C(O)C2C=CC3C(=O)NC(=O)C3N2Nc2ccc(Cl)cc2Cl)cc1` (configuration not stated) here?
The z-score was -0.599.

For `CC(C)(C)OC(=O)CC[C@]1(C(=O)NCCN2CCOCC2)N=C(c2ccc(OCCCO)cc2)O[C@H]1c1ccccc1CN=[N+]=[N-]`, which z-score is on record?
Its z-score is -0.867.

Which z-score does the source give for `COc1cc2c(cc1OC)CN(C(=O)[C@H]1[C@@H]3C(=O)O[C@@H](c4ccccc4)[C@@H](c4ccccc4)N3[C@@H](c3ccc(O)cc3)[C@]13C(=O)Nc1ccc(C#CC4(O)CCCCCC4)cc13)CC2` here?
The z-score was -1.51.

Which z-score does the source give for `Cc1ccc(N2C(=O)c3ccccc3[C@](C)(C(=O)NCC(C)C)[C@@H]2c2ccc(CO)cc2)nc1` here?
Its z-score is 0.11.

For `CCOC(=O)C[C@H]1[C@H](OC(=O)c2ccccc2-c2ccccc2)[C@@H](NC(=O)c2ccc(-c3ccccc3)cc2)c2cc(OCCCO)ccc2N1C(=O)Cc1ccc(OC)cc1`, which z-score is on record?
The z-score was 0.561.

For `COc1cccc([C@@H]2[C@@H](C)CC[C@H]3C(=O)N(C)[C@@H](C(C)C)C(=O)N23)c1`, which z-score is on record?
Its z-score is 0.451.

For `CO[C@@H]1COC(=O)CC=C[C@H](C)COC(=O)[C@H](Cc2ccccc2)NC(=O)CC=C[C@H]1C`, which z-score is on record?
The z-score was 0.684.

Which z-score does the source give for `C=CCN1C(=O)[C@@]2(O[C@@H](CCn3cc([C@H](O)c4ccccc4)nn3)[C@H]([Si](C)(C)c3ccc(OC)cc3)[C@H]2C)c2cc(N3CCOC3=O)ccc21` here?
Its z-score is -2.71.

Which z-score does the source give for `O=C(O)[C@@H]1Cc2c([nH]c3ccccc23)[C@@H](c2ccccc2)N1` here?
The z-score was -0.421.

Which z-score does the source give for `CC(=O)Nc1ccc([C@H]2[C@H](C)CC[C@H]3C(=O)N4[C@@H](CC[C@@H](C)[C@@H]4c4ccc(NC(C)=O)cc4)C(=O)N32)cc1` here?
The z-score was 0.179.

For `C=CCOC(=O)[C@@H]1[C@H]2C(=O)O[C@H](c3ccccc3)[C@H](c3ccccc3)N2[C@H](c2ccc(OCCOC(=O)[C@H]3C[C@H]4C(=O)N5CCC[C@H]5C(=O)N4[C@H]3c3ccc(O)cc3)cc2)[C@@]12C(=O)Nc1ccccc12`, which z-score is on record?
The z-score was -2.01.

With `O=C1NC(=O)C2C1C=CC(C(O)C=Cc1ccc([N+](=O)[O-])cc1)N2Nc1ccccn1` (configuration not stated) as the compound, how does the z-score read?
Its z-score is -0.304.

With `COc1cc(Cc2cc3c(c(CCc4ccccc4)n2)[Si](C(C)C)(C(C)C)OC3)cc(OC)c1OC` as the compound, how does the z-score read?
The z-score was -2.33.

Which z-score does the source give for `CCCCCCc1nc(-c2cc(C)c(OC)c(C)c2)cc2c1[Si](C(C)C)(C(C)C)O[C@H]2c1ccccc1` here?
Its z-score is -0.753.

With `CO[C@H]1COC(=O)[C@H](C)COC(=O)[C@H](Cc2ccccc2)NC(=O)CC=C[C@H]1C` as the compound, how does the z-score read?
The z-score was 0.724.

With `CO[C@H]1COC(=O)CC=C[C@@H](C)COC(=O)[C@@H](C)NC(=O)CC=C[C@@H]1C` as the compound, how does the z-score read?
The z-score was -0.437.

With `COC(=O)[C@@]1(Cc2ccccc2CN=[N+]=[N-])N=C(c2ccc(OCCCO)cc2)O[C@H]1c1ccccc1N=[N+]=[N-]` as the compound, how does the z-score read?
Its z-score is -1.94.

For `C#CCNC(/C=C/c1ccccc1)CO` (configuration not stated), which z-score is on record?
Its z-score is -0.414.

For `CO[C@H]1COC(=O)CC=C[C@H](C)COC(=O)[C@@H](OCc2ccccc2)C=C[C@@H]1C`, which z-score is on record?
Its z-score is -1.58.

For `C[N+](C)(C)CCCCNC(=O)[C@H]1C[C@H]2C(=O)NCC(=O)N2[C@H]1c1cccc(OCCO)c1`, which z-score is on record?
The z-score was 0.312.

For `O=C1O[C@@H](c2ccccc2)[C@@H](c2ccccc2)N2[C@@H](c3ccc(OCCO)cc3)[C@]3(C(=O)Nc4ccc(C#CCCO)cc43)[C@@H](C(=O)N3CCN(c4ncccn4)CC3)[C@H]12`, which z-score is on record?
Its z-score is -2.03.

With `C=C(C)[C@@H]1CC=C(C(O)C2C=CC3C(=O)NC(=O)C3N2Nc2ccccn2)CC1` (some centres not stated) as the compound, how does the z-score read?
The z-score was 0.982.
